# Akt phos inh: HTS Assay for Inhibitors of Akt Phophorylation: Primary Screen | Neuro2A IGF-stimulated pAkt S473 HTRF, 20 min; stronger effect = lower value | activity change, % for hits at 50 µM | AID 651550, 2012 | 360,000 compounds, 0.32% hits; in the data active means activity change below about -80%; inconclusive means mostly about -51% to -80%; further: on the % scale 0 is the no-effect control and ±100 the full control effect
#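 Neuro2A cells in DMEM with 0.5% FBS, overnight at 37 deg C, given compound at single 50 µM final, then IGF (6 nM final) for 20 min at 37 deg C. Lysed; phospho-Akt Ser473 by HTRF after 24 h, 665/615 ratio.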
# Vif-APOBEC3F blk: qHTS for Inhibitors of Vif-A3F Interactions: qHTS; Potency, µM (doses to about 46.1 µM), for inactives: top-dose activity, negative = active; HeLa A3F-eYFP + Vif (tagged APOBEC3F with the HIV-1 protein that degrades it), YFP fluorescence increase; AID 602313, 2012; 390,000 compounds, 0.2% hits; further: potency means the concentration at half of the fitted maximal effect; % of control where 0% means no effect; nearly all actives have a fitted effect of over 65% in size
#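 HeLa cells stably expressing Vif plus C-terminally eYFP-tagged A3F were seeded, incubated overnight at 37 deg C, dosed with compound, incubated overnight again at 37 deg C. Yellow fluorescence (Ex 488/Em 500-530) reported blocked Vif-mediated A3F-eYFP degradation.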
# Vif-APOBEC3G blk: qHTS for Inhibitors of Vif-A3G Interactions: qHTS; DNA dC->dU-editing enzyme APOBEC-3G (Homo sapiens), Q9HC16; HeLa A3G-eYFP + Vif (tagged APOBEC3G with the HIV-1 protein that degrades it), YFP fluorescence, overnight; Potency, µM (titrated, usually from 46.1 µM), for inactives: at the top dose activity, negative = active, most hits filed as inhibitors; 410,000 compounds, 0.076% hits; further: potency means the concentration at half of the fitted maximal effect; on the % scale 0 is the no-effect control and ±100 the full control effect; nearly all actives have a fitted effect of over 60% in size
# Target sequence (Q9HC16 whole entry, looked up): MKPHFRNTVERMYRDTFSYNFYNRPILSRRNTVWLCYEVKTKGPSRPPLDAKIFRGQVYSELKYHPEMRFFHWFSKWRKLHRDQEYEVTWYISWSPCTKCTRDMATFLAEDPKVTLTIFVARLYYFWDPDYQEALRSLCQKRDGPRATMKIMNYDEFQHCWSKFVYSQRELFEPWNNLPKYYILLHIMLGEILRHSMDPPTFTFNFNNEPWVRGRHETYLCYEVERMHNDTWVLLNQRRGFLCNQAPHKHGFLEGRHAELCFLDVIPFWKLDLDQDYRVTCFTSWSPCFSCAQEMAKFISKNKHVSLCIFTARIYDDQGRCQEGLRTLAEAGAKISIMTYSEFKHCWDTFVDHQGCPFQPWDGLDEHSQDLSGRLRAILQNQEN
#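 Read-out is eYFP fluorescence (Ex 488/Em 500-530) from Vif-expressing HeLa A3G-eYFP cells; more signal means A3G escaped Vif-mediated degradation. Cells plated overnight, compound pinned in, incubated overnight at 37 deg C.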
# PTAP TSG101 blk: qHTS Assay for Iinhibitors of HIV-1 Budding by Blocking the Interaction of PTAP/TSG101; Tumor susceptibility gene 101 protein (Homo sapiens), Q99816; Fluorescence polarization, FITC-PTAP peptide / Tsg101 binding; Potency, µM (top dose mostly 115 µM), for inactives: at the top dose activity change, negative = inhibition, usual class: inhibitors; 340,000 tested, under 10 active; active means well fitted inhibition curve with a large enough effect in the main read-out, with a control signal flat, not every such curve was filed as active; inconclusive means small, poorly fitted or top-dose-only effect, or effect the other way, or a change in a side signal; inactive means no such curve, though single readings can be large or run the other way; further: potency means the concentration at half of the fitted maximal effect; % of control where 0% means no effect
# Target sequence (Q99816 whole entry, looked up): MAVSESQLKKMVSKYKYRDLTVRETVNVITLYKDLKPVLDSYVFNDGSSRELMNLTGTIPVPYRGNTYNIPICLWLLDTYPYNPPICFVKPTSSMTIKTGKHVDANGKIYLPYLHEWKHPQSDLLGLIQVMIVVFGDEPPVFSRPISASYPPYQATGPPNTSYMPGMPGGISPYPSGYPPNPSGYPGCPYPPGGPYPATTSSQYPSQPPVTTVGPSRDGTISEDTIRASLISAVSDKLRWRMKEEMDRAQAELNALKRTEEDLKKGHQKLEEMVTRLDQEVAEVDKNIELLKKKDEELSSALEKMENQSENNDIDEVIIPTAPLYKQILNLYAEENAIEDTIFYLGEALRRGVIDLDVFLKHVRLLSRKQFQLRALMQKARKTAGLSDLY
#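 Steps: Tsg101 binding domain dispensed (10 uM final), compounds pinned in DMSO, FITC-labeled PTAP-motif peptide added (50 nM final); after 20 min binding at room temperature, polarization measured.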
# S-ASM inh: Inhibitors of Secretory Acid Sphingomyelinase (S-ASM): qHTS | placental ASM, HMU-PC fluorogenic substrate, 60 min | Potency, µM (doses to about 57.5 µM), inactives show at the highest dose activity change, negative = inhibition, most hits filed as inhibitors | 340,000 compounds, 0.006% hits | AID 504937, 2011; further: potency means the concentration at half of the fitted maximal effect
#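 Fluorescence read-out (Ex 386 nm, Em 447 nm) after stopping the reaction at pH 10. Enzyme: ASM from human placenta; substrate HMU-PC0, 9 uM final; 60 min, 37 °C. Compound preincubation 10 min, ambient temperature.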
# 12-LOX inh: Primary qHTS assay for inhibitors of human arachidonate 12S-lipoxygenase (ALOX12): Round 2; Polyunsaturated fatty acid lipoxygenase ALOX12 (Homo sapiens), P18054; purified 12hLO, xylenol orange hydroperoxide absorbance; Potency, µM (doses to about 108 µM), for the others: at the highest dose activity change, negative = inhibition, hits mostly inhibitors; 580,000 compounds, 1.1% hits; further: potency means the concentration at half of the fitted maximal effect; on the % scale 0 is the no-effect control and ±100 the full control effect
#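 Purified human 12hLO (150 nM final) in 25 mM Hepes, 0.01% Triton X-100, pH 7.0 was preincubated 15 min at room temperature with compound. Then 40 uM arachidonic acid was added, 30 min. Hydroperoxide was read by Fe-XO absorbance ratio 573/405 nm.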
# * hit, by the source's call; i = inactive; ? = inconclusive; / = not tested or not shown; [ ] = dose if it differs, or a comment. A selection: hits, their analogues and other compounds. The true share with any hit is near 1.4%. Unless noted, the call rests on the fitted dose curve; in most records, active means well fitted curve in the direction sought with a large enough effect; inconclusive means small, poorly fitted or top-dose-only effect, or another doubt; inactive means no such curve, though single readings can be large; an effect the other way counts as inactive or inconclusive.
SMILES,Akt phos inh,Vif-APOBEC3F blk,Vif-APOBEC3G blk,PTAP TSG101 blk,S-ASM inh,12-LOX inh
CCOC(=O)c1c(C)[nH]c(C(=O)OCC(=O)N2CC(C)OC(C)C2)c1C (stereo not drawn),-130%*,2%,-1%,-2%,0%,-17%
Cc1c(C(c2cccc([N+](=O)[O-])c2O)c2c(C)n(C)n(-c3ccccc3)c2=O)c(=O)n(-c2ccccc2)n1C,i,6%,-1%,/,-1%,-19%
CCCCCOC(=O)C(C)Sc1n[nH]c(=O)[nH]c1=O (stereo not drawn),i,0%,7%,-5%,0%,1%
CCN(CC)c1ccc(C(=C2C=CC(=[N+](CC)CC)C=C2)c2ccc(N(CC)CC)cc2)cc1,i,?,14%,1%,?,-62%
O=C(Nc1nc(-c2ccco2)c(-c2ccco2)s1)C1CCC1,i,0%,-14%,4%,-1%,11µM*
COc1ccc(C=NNc2ccc(S(=O)(=O)Nc3ccccc3C(=O)O)cc2[N+](=O)[O-])c(OC)c1,i,1%,7%,-9%,?,/
CC(C)CCNC(=O)c1ccc2c(c1)NC(=O)C(CS(=O)(=O)Cc1cccc(Br)c1)N2 (stereo not drawn),/,11µM*,?,/,/,-30%
COC(=O)c1ccc(C2C(C#N)=C(N)Oc3cc(O)ccc32)cc1 (stereo not drawn),i,-11%,-12%,3%,-9%,25µM*
Cc1ccc(CSc2nc3nc[nH]c3c(=O)[nH]2)cc1,/,/,/,/,/,-29%
O=C(Cc1ccccc1)NC(=S)Nc1ccc(OC(F)F)cc1,i,-3%,-4%,0%,-11%,35µM*
O=C(c1n[nH]c2ccccc12)N1CCC(Cc2nc(-c3ccccc3)n[nH]2)CC1,/,/,/,/,/,-4%
CN(C)C(CNC(=O)c1cc(-c2ccco2)nc2ccccc12)c1ccccc1 (stereo not drawn),i,?,2%,-11%,113%,10µM*
O=C(N/N=C/c1ccc([N+](=O)[O-])o1)c1cc2ccccc2o1,i,-12%,?,-2%,-1%,-22%
S=C(Nc1cccc2ccccc12)N[C@H]1CO[C@H]2[C@@H]1OC[C@H]2OCc1ccccc1,/,/,/,/,/,63µM*
Cc1ccc(C)c(Cn2c(N3CCN(Cc4ccccc4C)CC3)nc3c2c(=O)[nH]c(=O)n3C)c1,/,/,/,/,/,-6%
CC(C)NC(=S)N/N=C1\CCCCC1C1CCCCC1 (stereo not drawn),i,8%,1%,1%,-3%,22µM*
Cc1ccccc1NC(=O)c1ccc2c(c1)OCCN(C1CCC1)C2,/,/,/,/,/,55%[176 µM]
NNc1nc2c(F)cccc2s1,i,1%,-8%,-8%,2%,?
Cc1cc(C)nc(NC(=S)Nc2ccc(F)cc2F)c1,i,4%,-1%,-2%,3%,14%
O=C1C(=O)N(CCCO)C(c2ccc(Br)cc2)/C1=C(\O)c1ccc(Br)cc1 (stereo not drawn),i,9%,-8%,-9%,3%,35µM*
O=Cc1cc(Cl)ccc1OC(=O)/C=C/c1ccc(F)cc1,/,/,/,/,/,0%
Cc1cccc(C)c1NC(=S)NCCSc1ccc(Cl)cc1,i,1%,3%,-1%,-1%,?
COc1ccc(C)cc1NC(=O)N1c2ccccc2CC1c1nc(C2CC2)no1 (stereo not drawn),/,/,/,/,/,13%
CC(/C=C\c1ccccc1)=C/C(=O)O,i,-6%,4%,0%,-3%,4%
COc1ccc(C(=O)Nc2ccc(N(C)Cc3ccccc3)c(C(=O)O)c2)cc1,/,-1%,4%,/,/,?
SMILES,Akt phos inh,Vif-APOBEC3F blk,Vif-APOBEC3G blk,PTAP TSG101 blk,S-ASM inh,12-LOX inh
O=C(O)C(Sc1cnc2ccccc2n1)c1ccccc1 (stereo not drawn),/,/,/,/,/,-15%
C(=Cc1c[nH]c2ccccc12)c1nccc2ccccc12,i,8.9µM*,?,13%,52%,?
CCC(C)c1ccc(O)c(NC(=S)NC(=O)c2cccs2)c1 (stereo not drawn),i,8%,-20%,/,/,22µM*
COc1ccc(-c2cc(C(=O)NC3CC3)c3ccccc3n2)cc1,/,-4%,0%,2%,-1%,-17%
CCN1/C(=C/c2cc[n+](C)cc2)C=Cc2cc(C)ccc21,i,13µM*,?,1%,-23%,?
C[n+]1cn(CC(O)COCc2ccccc2)c2ccccc21 (stereo not drawn),i,-1%,0%,-3%,-5%,40µM*
Cc1ccc(N=CNc2ccc(C)cc2C)c(C)c1,i,5%,-2%,0%,3%,0%
CC1=C[C@@H](CNCc2ccccc2)[C@H](C(C)C)C[C@H]1Cc1nc2c(C)cccc2[nH]1,/,/,/,/,/,63µM*
COc1ccc2c(c1)N(C)/C(=C/c1cccc[n+]1C)S2,i,?,13µM*,0%,-14%,?
S=C(NCCCNC(=S)Nc1ccccc1)Nc1ccccc1,i,6%,-2%,-1%,3%,?
CCOc1cc(C(=O)OCC(=O)NC(N)=O)cc(OCC)c1OCC,/,/,/,/,/,-5%
CN1CCN(Cc2c(O)ccc3cc(Br)ccc23)CC1,i,1%,0%,0%,3%,5.6µM*
CCCOC(=O)NC(CC)COC(=O)Nc1cccc(C)c1C (stereo not drawn),-116%*,5%,0%,-2%,-1%,5%
CC(C)Oc1ccc(C(=O)/C(=C\c2cccnc2)c2nc3ccccc3o2)cc1,/,/,/,/,/,-1%
COc1cccc(Cn2c(=O)c(-c3cn(C)c4ccccc34)nc3cnc(OC)nc32)c1,/,/,/,/,/,40µM*
CCOC(=O)c1c(NC(=O)C2=C(C)NC(=S)NC2c2ccccc2C(F)(F)F)sc(C)c1C (stereo not drawn),i,3%,-2%,0%,24%,25µM*
CC1(COc2ccccc2)COc2ccc(C(=O)NCCc3ccccn3)cc2N1 (stereo not drawn),/,/,/,/,/,18µM*
Cc1cc(=O)oc2cc(OCC(=O)NCC3(N4CCCCC4)CCCCC3)ccc12,/,/,/,/,/,55%
S=C(NCCNc1c(Cl)c(Cl)c(Cl)c(Cl)c1Cl)Nc1ccccc1,/,/,/,/,/,13µM*
COC(=O)c1c(NC(=S)Nc2cc(OC)c(Cl)cc2OC)sc2c1CCCCC2,i,0%,0%,0%,-9%,40µM*
CCNC(=O)O[C@@H]1CO[C@H]2[C@@H]1OC[C@@H]2NC(=O)Nc1ccc(C(C)C)cc1,/,/,/,/,/,52%[176 µM]
CCOC(=O)Cn1c(=O)c2c3c(sc2n(CCCN(C)C)c1=O)CC(C)CC3 (stereo not drawn),/,/,/,/,/,1%
O=C(CSc1nnnn1-c1ccc(F)cc1)c1ccc(O)c(O)c1,i,-2%,-1%,-3%,-5%,14µM*
CN1/C(=C\C(=S)NC(=O)c2ccccc2Cl)C(C)(C)c2ccccc21,i,-8%,0%,0%,-13%,25µM*
Cc1ccc(C2Cn3cnc(C(=O)N4CCC(C(=O)NCCC5=CCCCC5)CC4)c3CO2)cc1 (stereo not drawn),/,/,/,/,/,50%
CCC(=O)Nc1cccc(NC(=S)NC(=O)c2ccccc2)c1,i,1%,1%,0%,-8%,-28%

# From PubChem
